Source: PubChem BioAssay
The entries come from a sample that favours hits as a whole.
Sfp PPTase inh – Sfp phosphopantetheinyl transferase inhibition; Biochemical Sfp PPTase activity, qHTS; Q9F4F7; Potency, µM, for the others: largest response in the series, negative = inhibition, most hits filed as inhibitors; 310,000 compounds, 3.5% hits;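 note: the enzyme is Sfp with the accession as filed and its product quenches rhodamine fluorescence; 0% = enzyme reaction without inhibitor and -100% = no enzyme wells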
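Buffer: 50 mM Hepes-Na pH 7.6, 10 mM MgCl2, 0.01% Nonidet P-40, 0.01% BSA. Enzyme 15 nM, pre-exposed to compound 15 min; substrates then added and fluorescence change tracked over 30 min.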
GRP78 ERSR act – ER stress response induction in glioma; 420,000 compounds, 0.02% hits; U87-MG GRP78 promoter luciferase reporter, 16 h; Potency, µM, for inactives: at the top dose activation, most hits filed as activators; note: series mostly up to about 76 µM; % of control where 0% means no effect; nearly all actives have a fitted effect of over 35% in size
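Stably transfected U87-MG human glioma cells carrying a GRP78-based luminescent sensor were seeded at 1000 cells/well, pin-dosed with compounds and incubated 16 h. Luciferase reagent was then added, and end-point luminescence was read after 10 min at room temperature.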
12-LOX inh – inhibitors of human 12S-lipoxygenase ALOX12 | Potency, µM (top dose mostly 108 µM), for inactives: top-dose activity change, negative = inhibition, hits mostly inhibitors | P18054 | purified 12hLO, xylenol orange hydroperoxide absorbance | 580,000 compounds, 1.1% hits; note: % is set by controls: 0 for no effect and ±100 for the full control effect
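Purified human 12hLO at 150 nM in 25 mM Hepes, 0.01% Triton X-100, pH 7.0, preincubated 15 min at room temperature with compound. Reaction started with 40 uM arachidonic acid, 30 min at room temperature. Hydroperoxide measured by Fe-xylenol orange, 573/405 nm absorbance ratio.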
G9a block – G9a (human) methyltransferase inhibition; Q96KQ7; G9a H3K9 monomethylation, AlphaScreen, 2 h; Potency, µM (top dose mostly 102 µM), for inactives: at the highest dose activity, negative = inhibition, actives largely listed as inhibitors; 350,000 compounds, 8.8% hits; AID 504332; note: % is set by controls: 0 for no effect and ±100 for the full control effect; nearly all actives have a fitted effect of over 75% in size
Target sequence (Q96KQ7 913-1193 limits assumed): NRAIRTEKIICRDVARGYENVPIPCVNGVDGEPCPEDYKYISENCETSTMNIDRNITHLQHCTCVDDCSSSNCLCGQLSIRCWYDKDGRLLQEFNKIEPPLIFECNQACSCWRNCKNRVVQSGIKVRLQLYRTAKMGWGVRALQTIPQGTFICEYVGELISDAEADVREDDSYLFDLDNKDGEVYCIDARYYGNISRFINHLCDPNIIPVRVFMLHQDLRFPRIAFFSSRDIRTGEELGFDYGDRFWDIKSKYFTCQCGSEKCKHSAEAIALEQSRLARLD
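Chemiluminescent proximity detection of H3K9 monomethylation, read after 10 min bead incubation in the dark. Reaction: 20 nM G9a, 500 nM biotin-H3K9 peptide, 20 uM SAM cofactor, 2 h, room temperature, following 15 min enzyme-compound preincubation.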
VDR inhibitor – inhibitors of human vitamin D receptor; P11473; VDR-SRC2-3 peptide fluorescence polarization, 2 h; Potency, µM, without a hit: max response, negative = inhibition, actives largely listed as inhibitors; 400,000 compounds, 0.93% hits; note: % is set by controls: 0 for no effect and ±100 for the full control effect
Target sequence (P11473 whole entry, looked up): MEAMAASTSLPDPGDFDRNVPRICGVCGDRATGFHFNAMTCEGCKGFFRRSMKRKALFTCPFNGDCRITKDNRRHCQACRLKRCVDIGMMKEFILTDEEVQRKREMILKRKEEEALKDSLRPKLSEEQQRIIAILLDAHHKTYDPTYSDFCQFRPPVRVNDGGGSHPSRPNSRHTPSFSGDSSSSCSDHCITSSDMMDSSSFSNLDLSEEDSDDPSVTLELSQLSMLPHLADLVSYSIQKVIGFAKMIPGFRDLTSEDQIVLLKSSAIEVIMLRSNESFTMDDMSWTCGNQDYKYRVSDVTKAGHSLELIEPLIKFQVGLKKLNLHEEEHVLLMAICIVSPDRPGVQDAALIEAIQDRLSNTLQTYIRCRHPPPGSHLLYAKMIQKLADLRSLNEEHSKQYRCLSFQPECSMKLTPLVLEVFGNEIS
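Inhibition of the VDR/SRC2-3 peptide interaction is quantified by fluorescence polarization. Compounds (23 nl, pintool) incubate with the reagents for 2 hours at ambient room temperature.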
* marks the source's active call; other numbers are inactive results; ? = inconclusive; · = not tested or not shown; ! = a repeat was not active; [ ] = dose if it differs, or a comment. Calls come from the whole dose curve; as a rule, active = well fitted curve in the direction sought with a large enough effect; inconclusive = small, poorly fitted or top-dose-only effect, or another doubt; inactive = no such curve, though single readings can be large; an effect the other way counts as inactive or inconclusive. Potency is the fitted concentration of half-maximal effect.

SMILES	Sfp PPTase inh	GRP78 ERSR act	12-LOX inh	G9a block	VDR inhibitor
COC(=O)CCN1CCN(S(=O)(=O)c2ccccc2Br)CC1	?	-4.3%	-22.1%	3.55µM*	-1.7%
Cc1nnc(SCC(=O)N(C)C2CCS(=O)(=O)C2)n1Cc1ccccc1 (stereo not drawn)	25.1%	-3.2%	2.3%	?	-18.7%
CCOc1ccc(NC(=O)c2c(NCc3ccc(C)o3)sc3c2CCCCC3)cc1	·	-4.2%	39.8µM*	5.62µM*	-18.5%
Cc1ccc(N(C)S(=O)(=O)c2ccc3[nH]c4c(c3c2)CCCC4)cc1	·	-4.4%	-29.4%	?	15.4%
N#Cc1nc(-c2ccco2)oc1NCc1ccccc1	·	·	-16.1%	·	·
COC(=O)CSc1nnc(NC(=O)c2ccc3c(c2)OCO3)s1	-7.1%	-2.5%	-5.0%	31.6µM*	10.7%
C=C(C)C(=O)NNc1ccccc1	-10.9%	-2.4%	-2.8%	11.2µM*	-12.7%
CCN(Cc1ccc(Cl)s1)C(=O)c1[nH]c2c(c1C)C(=O)CC(C)(C)C2	·	·	-13.4%	·	·
CC(C)c1cc(NC(=O)C(C)(C)C)cc(C(C)C)c1O	2.1%	0.1%	77.6%[57.4 µM]	-6.1%[59 µM]	-5.5%
O=C1C=C(O)c2ccccc2C1=O	79.4µM*!	3.3%	?	·	8.91µM*
Cc1cc(NC(=O)CSc2nnc(-c3cccc(F)c3)n2N)no1	·	-4.7%	-4.2%	-16.5%[2.33 µM]	2.3%
Cc1ccc(N/N=C/c2c(C)c(C#N)c(=O)n(C)c2O)cc1C	12.6µM*	0.6%	-21.6%	0.794µM*	?
COCCN(CC(=O)NC(N)=O)Cc1ccccc1	·	·	-1.0%	·	·
COCCNC(=O)c1cnc2c(c1)N(Cc1ccccc1C(F)(F)F)CCC2	·	·	10.8%[176 µM]	·	·
CCCC(=O)Nc1sc2c(c1C(=O)OC)C(C(=O)OC)CC2 (stereo not drawn)	-7.4%	-8.9%	0.0%	-3.0%[59 µM]	-9.8%
COc1ccccc1/C=C/C=N/n1c(-c2ccccc2)n[nH]c1=S	-58.1%	-2.4%	?	·	15.6%
O=C(Nc1ccc([N+](=O)[O-])cn1)c1cc(-c2cccc(Br)c2)nc2ccccc12	5.9%	-1.9%	-20.1%	?	-3.7%
O=S(=O)(c1ccc(=S)[nH]c1)N1CCN(Cc2ccccc2)CC1	·	-3.3%	39.8µM*	·	79.4µM*
Cc1ccc(-n2cc(-c3ccccc3)c3c(N4CCCCC4)ncnc32)cc1	·	-4.5%	-5.5%	-26.6%[59 µM]	6.3%
CC(C)Cn1c(-c2csc(C(C)C)c2)n[nH]c1=S	-13.8%	-0.8%	39.8µM*	5.01µM*	-0.1%
O=C(Cc1ccc(F)cc1)NCCc1cnc(-c2ccccc2)[nH]1	·	·	-5.6%	·	·
Nc1ccc(OC(=O)Nc2ccc(O)cc2)cc1	-12.0%	-10.1%	?	?	-2.7%
O=C1C2CC=C(Cl)CC2C(=O)N1CC1Cc2ccccc2CO1 (stereo not drawn)	-17.1%	-7.7%	·	50.1µM*	-9.7%
O=[N+]([O-])CC(=Nc1ccc(F)cc1)N/N=C\c1oc(O)c2ccccc12	3.9%	·	·	44.7µM*	·
COCCNc1oc(-c2ccc(S(=O)(=O)N3CCCCCC3)cc2)nc1C#N	·	·	-2.5%	·	·
SMILES	Sfp PPTase inh	GRP78 ERSR act	12-LOX inh	G9a block	VDR inhibitor
Cc1csc(NC(=O)CSc2nc3sc(C)c(C)c3c(=O)[nH]2)n1	20µM*	2.7%	?	?	?
Cc1cc(C)cc(N2CCN(Cc3cn(-c4ccccc4)nn3)CC2=O)c1	·	·	-3.8%	·	·
O=C(CN1CSCC1=O)N1CCN(S(=O)(=O)c2cc(C(F)(F)F)ccc2Cl)CC1	·	-4.2%	-0.1%	9.0%	1.2%
CC[C@H](NC(=O)[C@@H](Cc1ccccc1)NC(=O)[C@H]1O[C@@H](n2ccc(=O)[nH]c2=O)[C@H](O)[C@@H]1O)c1ccccc1	·	·	-12.3%	·	·
CN(c1ccccc1)S(=O)(=O)c1cccc(NC(=O)CN2CCCc3ccccc32)c1	10.8%	-4.6%	10.7%	39.8µM*	3.8%
Cc1noc2c(NCc3ccncc3)cc(-c3ccc(Cl)cc3)nc12	·	·	-2.2%[176 µM]	·	·
Nc1ccc(N2CCCCC2)c(Cl)c1	16.8%	-1.0%	-12.3%	44.7µM*	2.7%
O=C(c1ccc(-c2ccc([N+](=O)[O-])cc2Cl)o1)N1CCOCC1	39.8µM*	1.3%	-13.2%	44.7µM*	0.3%
c1cncc(-c2cncnc2-n2ccnc2)c1	-18.1%	-2.6%	7.94µM*	·	15.1%
CN(C)CC(=O)Nc1sc2c(c1C#N)CCCCC2	·	·	1.1%	·	·
COc1ccc(CNC(=O)Cn2cc(C(F)(F)F)ccc2=O)cc1	-7.7%	-1.7%	-12.9%	50.1µM*	-13.0%
COc1ccc(N2C(=O)CC(Sc3n[nH]c(-c4cccc(C)c4)n3)C2=O)cc1 (stereo not drawn)	3.16µM*	-2.5%	0.0%	·	11.5%
C[C@]12C[C@H](O)[C@@H]3c4ccc(O)cc4CC[C@H]3[C@@H]1CCC2=O	·	·	-10.2%	·	·
Cc1cc(N/N=C/c2c[nH]c3ccccc23)c2ccccc2n1	-1.8%	-1.2%	16.1%	·	-1.9%
Cc1nc(CN2CCN(C(=O)NC(C)Cc3ccco3)CC2)cs1 (stereo not drawn)	·	·	20.0%	·	·
CN1Cc2sc(NC(=S)NC(=O)c3ccccc3)c(C#N)c2CC1(C)C	31.6µM*	-12.2%	0.0%	10µM*	?
Cc1nc(-n2nc(C)c(Cl)c2C)sc1C(=O)N1CCCCC1	·	·	34.6%	·	·
COc1ccc(NC(=S)NC(=O)/C=C/c2ccco2)cc1	6.4%	1.2%	?	22.4µM*	0.5%
COc1ccc(/C=C/C(=O)NC(=S)NNC(=O)Cc2cccs2)cc1OC	-3.3%	-2.0%	-19.3%	3.55µM*	5.6%
CCOc1ccc(-c2nc(C#N)c(NCC3CCCO3)o2)cc1 (stereo not drawn)	-4.5%	4.2%	-7.7%	-3.0%[59 µM]	17.3%
O=C(O)c1ccc(N/N=C/C2=Cc3ccccc3OC2)cc1	-4.1%	-2.1%	9.6%	50.1µM*	-18.4%
O=C(NC(=S)Nc1ccc2nc[nH]c2c1)c1ccccc1	-2.4%	16.9%	9.7%	50.1µM*	3.2%
CCN(Cc1ccncc1)C(=S)NCc1ccccc1	-6.5%	-5.1%	41.4%	50.1µM*	2.5%
CCN(CC)Cc1ccc(CNC(=O)CCC2CCCC2)cc1	·	·	-2.2%	·	·
CN(c1ccccc1)S(=O)(=O)c1ccccc1C(=O)OCn1nnc2ccccc2c1=O	·	·	3.8%	·	·
CCOc1ccc(NC(=S)Nc2cc(C)[nH]n2)cc1	4.8%	7.5%	39.8µM*	-136.3%[59 µM]	-14.8%
